Rin1 Abl inh: inhibitors of Rin1-Abl protein binding, primary screen, biochemical, TR-FRET. inhibition, % at 7.35 µM. AID 588664, 2011. actives 0.4% (n = 360,000); in the data active means inhibition above about 5%, passing the limit was not always enough
Hck Nef HTS: inhibitors of Nef-activated human Hck kinase, primary screen, biochemical, Z-Lyte FRET, 384-well, Hck-YEEI | Tyrosine-protein kinase HCK (Homo sapiens), P08631 | Recombinant Hck-YEEI plus Nef, Z-Lyte FRET kinase assay | inhibition, % at 20 µM | actives 0.68% (n = 220,000);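 active means Hck-Nef kinase inhibition above about 50%, limit read from the data; inactive means inhibition below that limit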
p97 inhibitor: inhibitors of human p97 ATPase, primary screen, biochemical | Transitional endoplasmic reticulum ATPase (Homo sapiens), P55072 | recombinant p97 ATPase, Kinase-Glo ATP luminescence, 3 h | inhibition, % at 8 µM | actives 0.42% (n = 220,000) | AID 1481, 2009; in the data active means inhibition above about 15%
LYPLA1 inh: LYPLA1 inhibitors, primary screen, counter-screen for PME1 inhibitor project, biochemical, fluorescence polarization, FP-Rh probe ABPP; Acyl-protein thioesterase 1 (Homo sapiens), O75608; AID 2174, 2009; inhibition, % at 5.9 µM; recombinant LYPLA1; actives 0.16% (n = 320,000);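 active means inhibition above the mean of all tested compounds plus 3 SD, set per campaign, cut at about 14% in these data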;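 further: inhibitors block serine hydrolase probe labeling of LYPLA1 so polarization falls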
PREPL inhibitor: PREPL enzyme inhibitors, primary screen, biochemical, fluorescence polarization; inhibition, % at 5.96 µM; actives 0.68% (n = 320,000); recombinant PREPL, fluorescence polarization activity-based probe; in the data active means inhibition above about 43%
Target sequence (Q4J6C6 whole entry, looked up): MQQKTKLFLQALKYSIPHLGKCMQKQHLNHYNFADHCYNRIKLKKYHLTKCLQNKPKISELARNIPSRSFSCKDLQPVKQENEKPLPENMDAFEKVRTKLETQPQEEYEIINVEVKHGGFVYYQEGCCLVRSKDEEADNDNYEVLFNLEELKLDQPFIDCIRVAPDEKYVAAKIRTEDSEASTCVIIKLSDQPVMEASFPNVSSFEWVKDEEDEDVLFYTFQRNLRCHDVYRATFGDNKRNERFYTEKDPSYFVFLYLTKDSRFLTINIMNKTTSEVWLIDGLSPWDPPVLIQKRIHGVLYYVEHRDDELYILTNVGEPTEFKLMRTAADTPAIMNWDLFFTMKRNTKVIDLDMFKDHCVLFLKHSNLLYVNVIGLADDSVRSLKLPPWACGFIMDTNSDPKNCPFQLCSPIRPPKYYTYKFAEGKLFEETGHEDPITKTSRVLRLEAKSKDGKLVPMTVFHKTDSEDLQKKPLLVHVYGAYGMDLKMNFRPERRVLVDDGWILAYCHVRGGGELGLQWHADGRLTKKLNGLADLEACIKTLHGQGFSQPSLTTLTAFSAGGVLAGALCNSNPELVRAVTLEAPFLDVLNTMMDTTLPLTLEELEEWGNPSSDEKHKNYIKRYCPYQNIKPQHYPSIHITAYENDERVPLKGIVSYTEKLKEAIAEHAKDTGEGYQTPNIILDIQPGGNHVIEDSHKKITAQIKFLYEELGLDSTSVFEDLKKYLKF
LYPLA2 inh: LYPLA2 inhibitors, primary screen, counter-screen for PME1 inhibitor project, biochemical, fluorescence polarization, FP-Rh probe ABPP; AID 2177, 2009; recombinant LYPLA2; actives 0.38% (n = 320,000); inhibition, % at 5.9 µM;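 active means inhibition above the screen-wide mean plus 3 SD, limit set per campaign, cut at about 26% in these data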
LYPLA2 conf: LYPLA2 inhibitors, retest, confirmation, counter-screen for PME1 inhibitor project, biochemical, fluorescence polarization, FP-Rh probe ABPP; shares compounds with LYPLA2 inh; inhibition, % at 5.9 µM; recombinant LYPLA2; actives 72% (n = 1,100);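 active means mean inhibition across replicates above the hit cutoff set in the primary screen, cut at about 26% in these data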;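 further: blocked labeling of the enzyme by serine hydrolase FP-Rh probe lowers polarization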
LYPLA2 gel ABPP: LYPLA2 inhibitors in proteome, late-stage follow-up, gel-based competitive ABPP, fluorescence, assay provider | shares compounds with LYPLA2 inh | inhibition, % at 20 µM | actives 30% (n = 150) | rhLYPLA2 in mouse brain proteome, gel ABPP FP-Rh | AID 652029, 2013;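 active means inhibition of LYPLA2 enzyme probe labeling above about 50%, limit read from the data; inactive means inhibition below that limit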;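 further: loss of FP-Rh probe labeling of the LYPLA2 gel band measured as band density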
A number is an active result; . = inactive; / = no result given. Hits are enriched below; roughly 1.7% of the tested compounds scored in any of these assays.

SMILES	Rin1 Abl inh	Hck Nef HTS	p97 inhibitor	LYPLA1 inh	PREPL inhibitor	LYPLA2 inh	LYPLA2 conf	others
CCCCCCCCNC(C)C(O)c1ccc(SC(C)C)cc1 (stereo not given)	.	.	.	.	.	40	46
CCCCCCCCCCCCN1[C@@H](CC(=O)O)c2cc(C(F)(F)F)ccc2S1(=O)=O	.	/	/	.	.	61	60	LYPLA2 gel ABPP=.
Cc1ncc([N+](=O)[O-])n1CC(=O)Nc1ccc(Br)cc1	.	/	/	.	.	46	38
CC(C)(C)c1ccc(S(=O)(=O)N2CCNC(=O)C2)cc1	.	/	/	/	.	/	/
CCOc1ccccc1Nc1cc(C)nc2ccc(C)cc12	.	/	/	.	.	.	/
COc1ccc(N2CCN(C(=O)c3ccc(Br)cc3)CC2)c([N+](=O)[O-])c1	.	.	.	.	.	47.6	55.5	LYPLA2 gel ABPP=.
CCC(C)n1c(=N)c(C#N)cc2c(=O)n3ccccc3nc21 (stereo not given)	.	.	.	.	.	.	/
O=C(CN1C(=O)S/C(=C\c2ccc(-c3cc(C(=O)O)ccc3Cl)o2)C1=O)Nc1ccc2c(c1)OCO2	.	/	/	/	/	/	/
CCC(=O)N1CCCC(C(=O)c2ccc(-c3ccccc3)cc2)C1 (stereo not given)	.	/	/	.	.	.	/
CON=Cc1ccc(N2CCN(C(=O)c3cccc(C(F)(F)F)c3)CC2)c([N+](=O)[O-])c1	/	/	/	/	/	/	/	LYPLA2 gel ABPP=88.0
NC(=O)c1c(NC(=O)c2ccccc2)sc2c1CCC2	.	/	/	.	.	.	/
COc1cc(/C=C2\CC/C(=C\c3cc(OC)c(OC)c(OC)c3)C2=O)cc(OC)c1OC	.	.	.	.	.	.	/
CC(=O)N(C)C1=C(O)c2ccccc2C(=O)C1=O	.	.	.	.	.	.	/
O=C(C=CC(=O)OC1CCCCC1)OC1CCCCC1	.	/	/	/	/	/	/
Cc1cccc(N2CCN(C(=O)Cc3ccc(-n4c(=O)[nH]c5ccsc5c4=O)cc3)CC2)c1C	.	.	.	.	.	66.5	68.5	LYPLA2 gel ABPP=56.0
CC1(C)Cc2c(sc3nnn(CC(=O)Nc4ccccc4)c(=O)c23)CO1	.	.	.	.	.	28	36
COc1ccc(N2CCN(C(=O)CNS(=O)(=O)c3ccc(Br)s3)CC2)cc1	.	/	/	.	.	27.0	33.5
Cc1ncc([N+](=O)[O-])n1CC(=O)Nc1ccc2c(c1)OCO2	.	.	.	.	.	26	.
CC(=O)c1ccc(N2CCN(c3ccnc4cc(Cl)ccc34)CC2)cc1	.	/	/	.	.	35.8	26.9
C#CCOCCOCCOCCNc1nc(N2CCOCC2)nc(N2CCN(C(=O)CCCCCCCCCCNC(=O)[C@H]([C@@H](C)CC)n3cc(CCCCN=C(N)N)nn3)CC2)n1	.	/	/	.	.	.	/
COc1ccc(/C=C2\Oc3cc(OCC(=O)N4CCC[C@H]4C(=O)O)ccc3C2=O)c(OC)c1	.	/	/	.	.	.	/
O=C1C2CCCCN2C(=O)N1CCCCN1CCN(c2ccc([N+](=O)[O-])cc2)CC1 (stereo not given)	.	.	.	.	.	31	.
Cc1ccc(C(=O)COC(=O)c2ccc3c(c2)C(=O)N(c2cccc4ncccc24)C3=O)cc1C	.	.	.	.	.	30	36
CC(NCc1ccc(OCc2ccc(Cl)cc2)cc1)C(O)c1ccccc1 (stereo not given)	.	.	.	.	.	39.0	38.1
Cc1c(Cc2ccccc2)c(=O)oc2cc(OCc3ccc(C(=O)O)cc3)ccc12	.	.	.	.	.	28.1	52.1	LYPLA2 gel ABPP=.
SMILES	Rin1 Abl inh	Hck Nef HTS	p97 inhibitor	LYPLA1 inh	PREPL inhibitor	LYPLA2 inh	LYPLA2 conf	others
Cc1nc(C(=O)NC2CCOCC2)sc1C1(C)CC(c2cccc([N+](=O)[O-])c2)=NO1 (stereo not given)	.	.	/	.	.	34	45
Cc1c(Cc2ccccc2)c(=O)oc2cc(OC(=O)c3ccccc3)ccc12	.	.	.	.	.	.	/
Cc1nc2ccccc2n(CC(=O)Nc2cc(Cl)cc(Cl)c2)c1=O	.	.	.	.	.	31.8	42.4
Nc1[nH]nc2nc(N3CCCC3)nc(-c3ccccc3)c12	.	.	.	.	.	.	/
O=C(Nc1ccc(C(=O)N2CCN(c3ccc(F)cc3)CC2)cc1)C1=CSCCO1	.	/	/	.	.	.	/
COc1cccc(N2CCN(C(=O)c3ccc(-c4ccccc4)cc3)CC2)c1	.	/	/	.	.	30	26
Nc1nc2sc3c(c2c(=O)s1)CCCC3	.	.	.	.	.	.	/
COc1ccccc1CNc1nc(NCc2ccccc2OC)c2sccc2n1	.	/	/	/	/	/	/
COC(=O)c1cc(C)cc(=O)o1	.	.	.	.	.	.	/
CCOC(=O)c1sc(/N=C/N(C)C)nc1C	.	.	.	.	.	32	.
COc1ccc(N2CCN(C(=O)c3ccc(NC(=O)C4=CSCCO4)cc3)CC2)cc1	.	/	/	.	.	35	38
O=C(CCCn1c(=O)[nH]c2ccsc2c1=O)N1CCCCC1	.	.	.	.	.	.	/
O=C(Nc1ccc([N+](=O)[O-])cc1)c1ccc(Cn2cc([N+](=O)[O-])cn2)cc1	.	.	.	.	.	46	49
Cc1onc(-c2c(Cl)cccc2Cl)c1C(=O)c1ccccc1	.	.	.	.	.	.	/
CCCCCCCCCCCCN1[C@@H](CC(=O)O)c2cc(F)ccc2S1(=O)=O	.	/	/	.	.	58	58	LYPLA2 gel ABPP=.
Cc1ncc([N+](=O)[O-])n1CC(=O)Nc1ccccc1	.	.	.	.	.	32	38
Cc1cc(Br)c(NC(=O)Cn2c([N+](=O)[O-])cnc2C)cc1C	.	/	/	.	.	.	/
CCC(=O)OC1(C)C(=O)C=C2C=C(CCCC(=O)OC)OC=C2C1=O (stereo not given)	.	/	/	.	.	.	/
COc1ccc(N2CCN(C(=O)c3ccc(-n4nc(C)cc4C)cc3)CC2)cc1	.	.	.	.	.	41	39
